Results: PubChem BioAssay (NCATS)
Results filed as inconclusive are left out. The source made the active and inactive calls. Unless noted, the call rests on the fitted dose curve; in most records, active means well fitted curve in the direction sought with a large enough effect; inconclusive means small, poorly fitted or top-dose-only effect, or another doubt; inactive means no such curve, though single readings can be large; an effect the other way counts as inactive or inconclusive.

How the values were obtained:
[1] = biological target: ATP-dependent 6-phosphofructokinase (Trypanosoma brucei brucei) (UniProt O15648); experiment: qHTS Assay to Find Inhibitors of T. brucei phosphofructokinase: hit validation (AID 492961);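 further: luminescence reports ADP formed as PFK phosphorylates fructose-6-phosphate with ATP; on the % scale 0 is the no-effect control and ±100 the full control effect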
Procedure, shortened: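 ADP-Glo luminescence read-out of ADP formed by 1.25 nM PFK from 0.1 mM ATP and 0.5 mM F6P (TEA pH 8.0, 45 min, RT). Compounds titrated; activity normalized to no-enzyme and full-enzyme controls.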

[2] = biological target: Ubiquitin carboxyl-terminal hydrolase 1 (Homo sapiens) (UniProt O94782); experiment: Inhibitors of USP1/UAF1: Pilot qHTS (AID 504865);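 further: rhodamine fluorescence freed from ubiquitin-rhodamine substrate followed over time; top concentration of the series differs between compounds; on the % scale 0 is the no-effect control and ±100 the full control effect; nearly all actives have a fitted effect of over 35% in size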
Procedure, shortened: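 In 50mM HEPES pH 7.8 containing 0.5mM EDTA, 1mM TCEP, 0.1 mg/ml BSA and 0.01% Tween-20, 1nM USP1/UAF1 is exposed to compound for 15 min, then Ub-Rho (150nM final) is added and fluorescence is read over time.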

[3] = biological target: Luciferin 4-monooxygenase (Photinus pyralis) (UniProt P08659); experiment: Biochemical firefly luciferase enzyme assay for NPC (AID 624030);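 further: purified P. pyralis luciferase at 10 nM with luciferin and ATP substrate; 0% = DMSO and -100% = full luciferase inhibition by PTC124 control; nearly all actives have a fitted effect of over 70% in size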
Procedure, shortened: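 Direct inhibition of firefly luciferase enzyme (10 nM final, 50 mM Tris Acetate) assessed by luminescence within 5 minutes. Percent activity scaled between DMSO and PTC124 positive control, with concentration-effect curves classified by fit quality and response.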

[4] = S16 Schwann cell PMP22 intronic element beta-lactamase assay (AID 624044; calls by dose curve;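 further: 0% = DMSO and -100% = potassium clavulanate positive control; nearly all actives have a fitted effect of over 15% in size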); settings: S16 rat Schwann cells, PMP22 element beta-lactamase FRET, 24 h; ratio activity, negative = inhibition: at 38.3 µM (top of the series) unless noted
Procedure, shortened: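 Rat S16 Schwann cells with beta-Lac driven by a PMP22 intronic element, compound-treated 24 h at 37 °C. LiveBLAzer FRET B/G read: 460 nm normalized to potassium clavulanate vs DMSO; 535 nm FRET as viability; concentration-effect curves classified.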

[5] = Primary qHTS to identify inhibitors of SARS-CoV-2 cell entry (AID 1645846; calls by dose curve; further: potency means the concentration at half of the fitted maximal effect; nearly all actives have a fitted effect of over 45% in size); settings: SARS-CoV-2 pseudovirus cell entry assay, luminescence; activity change, negative = inhibition: at 57.1 µM (top of the series) unless noted
Procedure, shortened: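 Inhibition of spike-mediated entry was scored in human ACE2-transfected Expi293F cells. Particles were MLV-pseudotyped with Wuhan-Hu-1 S carrying a 19-aa C-terminal deletion; signal was luciferase after two days, scaled between spike PP and fusion-protein-free PP.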

[6] = biological target: Glutathione peroxidase 1 (Homo sapiens) (UniProt P07203); experiment: Primary qHTS Assay for Inhibitors of Recombinant Selenoprotein Glutathione Peroxidase 1 (GPX1) (AID 1845191); further: nearly all actives have a fitted effect of over 65% in size
Procedure, shortened: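 10 nM GPX1 + cpd, 30 min RT; start w/ 1 mM GSH, 0.5 mM cumene hydroperoxide, 0.5 mM NADPH, 100 nM GR, 0.01% BSA; buffer 50 mM Tris-HCl pH 7.5, 2 mM EDTA, 150 mM NaCl; Fl 340/450, 0 & 15 min.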

[7] = qHTS profiling for inhibitors of Plasmodium falciparum proliferation (AID 504749); further: nearly all actives have a fitted effect of over 60% in size; further: potency means the concentration at half of the fitted maximal effect;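 on activity, negative = inhibition: 0% = DMSO vehicle and full inhibition = artemisinin control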; settings: P. falciparum in erythrocytes, SYBR Green DNA, 72 h, at 28.7 µM (top of the series)
Procedure, shortened: (§1)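 Three-day growth assay of blood-stage parasites in erythrocytes (0.3% parasitemia, 2.5% hematocrit) at 37 C, 5% CO2, quantified by SYBR Green DNA staining after overnight detergent lysis.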

[8] = tested on: 3D7; experiment: as above; settings: P. falciparum in erythrocytes, SYBR Green DNA, 72 h; series mostly up to 28.7 µM
Procedure, shortened: as §1

[9] = tested on: 7G8; experiment: as above; settings: P. falciparum in erythrocytes, SYBR Green DNA, 72 h; series mostly up to 12.8 µM
Procedure, shortened: as §1

[10] = tested on: AA1029; experiment: as above; settings: P. falciparum in erythrocytes, SYBR Green DNA, 72 h; series mostly up to 28.7 µM
Procedure, shortened: as §1

[11] = tested on: ATS189; experiment: as above; settings: P. falciparum in erythrocytes, SYBR Green DNA, 72 h; series mostly up to 28.7 µM
Procedure, shortened: as §1

[12] = tested on: ATS95; experiment: as above; settings: P. falciparum in erythrocytes, SYBR Green DNA, 72 h; series mostly up to 28.7 µM
Procedure, shortened: as §1

[13] = tested on: C2A; experiment: as above; settings: P. falciparum in erythrocytes, SYBR Green DNA, 72 h; series mostly up to 28.7 µM
Procedure, shortened: as §1

[14] = tested on: CP185; experiment: as above; settings: P. falciparum in erythrocytes, SYBR Green DNA, 72 h; series mostly up to 28.7 µM
Procedure, shortened: as §1

[15] = tested on: CP191; experiment: as above; settings: P. falciparum in erythrocytes, SYBR Green DNA, 72 h; series mostly up to 28.7 µM
Procedure, shortened: as §1

[16] = tested on: CP192; experiment: as above; settings: P. falciparum in erythrocytes, SYBR Green DNA, 72 h; series mostly up to 28.7 µM
Procedure, shortened: as §1

[17] = tested on: CP194; experiment: as above; settings: P. falciparum in erythrocytes, SYBR Green DNA, 72 h; series mostly up to 28.7 µM
Procedure, shortened: as §1

[18] = tested on: CP201; experiment: as above; settings: P. falciparum in erythrocytes, SYBR Green DNA, 72 h; series mostly up to 28.7 µM
Procedure, shortened: as §1

[19] = tested on: CP211; experiment: as above; settings: P. falciparum in erythrocytes, SYBR Green DNA, 72 h; series mostly up to 28.7 µM
Procedure, shortened: as §1

[20] = tested on: CP215; experiment: as above; settings: P. falciparum in erythrocytes, SYBR Green DNA, 72 h; series mostly up to 28.7 µM
Procedure, shortened: as §1

[21] = tested on: CP217; experiment: as above; settings: P. falciparum in erythrocytes, SYBR Green DNA, 72 h; series mostly up to 28.7 µM
Procedure, shortened: as §1

[22] = tested on: CP238; experiment: as above; settings: P. falciparum in erythrocytes, SYBR Green DNA, 72 h; series mostly up to 28.7 µM
Procedure, shortened: as §1

[23] = tested on: CP247; experiment: as above; settings: P. falciparum in erythrocytes, SYBR Green DNA, 72 h; series mostly up to 28.7 µM
Procedure, shortened: as §1

[24] = tested on: CP250; experiment: as above; settings: P. falciparum in erythrocytes, SYBR Green DNA, 72 h; series mostly up to 12.8 µM
Procedure, shortened: as §1

[25] = tested on: CP252; experiment: as above; settings: P. falciparum in erythrocytes, SYBR Green DNA, 72 h; series mostly up to 12.8 µM
Procedure, shortened: as §1

[26] = tested on: CP256; experiment: as above; settings: P. falciparum in erythrocytes, SYBR Green DNA, 72 h; series mostly up to 28.7 µM
Procedure, shortened: as §1

[27] = tested on: CP260; experiment: as above; settings: P. falciparum in erythrocytes, SYBR Green DNA, 72 h; series mostly up to 28.7 µM
Procedure, shortened: as §1

[28] = tested on: CP262; experiment: as above; settings: P. falciparum in erythrocytes, SYBR Green DNA, 72 h; series mostly up to 28.7 µM
Procedure, shortened: as §1

[29] = tested on: CP265; experiment: as above; settings: P. falciparum in erythrocytes, SYBR Green DNA, 72 h; series mostly up to 12.8 µM
Procedure, shortened: as §1

[30] = tested on: CP266; experiment: as above; settings: P. falciparum in erythrocytes, SYBR Green DNA, 72 h; series mostly up to 12.8 µM
Procedure, shortened: as §1

[31] = tested on: CP268; experiment: as above; settings: P. falciparum in erythrocytes, SYBR Green DNA, 72 h; series mostly up to 28.7 µM
Procedure, shortened: as §1

[32] = tested on: CP269; experiment: as above; settings: P. falciparum in erythrocytes, SYBR Green DNA, 72 h; series mostly up to 28.7 µM
Procedure, shortened: as §1

[33] = tested on: CP286; experiment: as above; settings: P. falciparum in erythrocytes, SYBR Green DNA, 72 h; series mostly up to 28.7 µM
Procedure, shortened: as §1

[34] = tested on: CP291; experiment: as above; settings: P. falciparum in erythrocytes, SYBR Green DNA, 72 h; series mostly up to 28.7 µM
Procedure, shortened: as §1

[35] = tested on: CP297; experiment: as above; settings: P. falciparum in erythrocytes, SYBR Green DNA, 72 h; series mostly up to 28.7 µM
Procedure, shortened: as §1

[36] = tested on: CP305; experiment: as above; settings: P. falciparum in erythrocytes, SYBR Green DNA, 72 h; series mostly up to 28.7 µM
Procedure, shortened: as §1

[37] = tested on: CP315; experiment: as above; settings: P. falciparum in erythrocytes, SYBR Green DNA, 72 h; series mostly up to 28.7 µM
Procedure, shortened: as §1

[38] = tested on: CP325; experiment: as above; settings: P. falciparum in erythrocytes, SYBR Green DNA, 72 h; series mostly up to 28.7 µM
Procedure, shortened: as §1

[39] = tested on: CP329; experiment: as above; settings: P. falciparum in erythrocytes, SYBR Green DNA, 72 h; series mostly up to 28.7 µM
Procedure, shortened: as §1

[40] = tested on: CP335; experiment: as above; settings: P. falciparum in erythrocytes, SYBR Green DNA, 72 h; series mostly up to 12.8 µM
Procedure, shortened: as §1

[41] = tested on: DFO2036; experiment: as above; settings: P. falciparum in erythrocytes, SYBR Green DNA, 72 h; series mostly up to 28.7 µM
Procedure, shortened: as §1

[42] = tested on: DIV14; experiment: as above; settings: P. falciparum in erythrocytes, SYBR Green DNA, 72 h; series mostly up to 28.7 µM
Procedure, shortened: as §1

[43] = tested on: Dd2; experiment: as above; settings: P. falciparum in erythrocytes, SYBR Green DNA, 72 h; series mostly up to 28.7 µM
Procedure, shortened: as §1

[44] = tested on: ECU; experiment: as above; settings: P. falciparum in erythrocytes, SYBR Green DNA, 72 h; series mostly up to 28.7 µM
Procedure, shortened: as §1

[45] = tested on: FAB9; experiment: as above; settings: P. falciparum in erythrocytes, SYBR Green DNA, 72 h; series mostly up to 28.7 µM
Procedure, shortened: as §1

[46] = tested on: GB4; experiment: as above; settings: P. falciparum in erythrocytes, SYBR Green DNA, 72 h; series mostly up to 28.7 µM
Procedure, shortened: as §1

[47] = tested on: ICS; experiment: as above; settings: P. falciparum in erythrocytes, SYBR Green DNA, 72 h; series mostly up to 28.7 µM
Procedure, shortened: as §1

[48] = tested on: JCK; experiment: as above; settings: P. falciparum in erythrocytes, SYBR Green DNA, 72 h; series mostly up to 28.7 µM
Procedure, shortened: as §1

[49] = tested on: P94_40; experiment: as above; settings: P. falciparum in erythrocytes, SYBR Green DNA, 72 h; series mostly up to 28.7 µM
Procedure, shortened: as §1

[50] = tested on: PC49; experiment: as above; settings: P. falciparum in erythrocytes, SYBR Green DNA, 72 h; series mostly up to 28.7 µM
Procedure, shortened: as §1

[51] = tested on: TAB109; experiment: as above; settings: P. falciparum in erythrocytes, SYBR Green DNA, 72 h; series mostly up to 12.8 µM
Procedure, shortened: as §1

[52] = tested on: TAB113; experiment: as above; settings: P. falciparum in erythrocytes, SYBR Green DNA, 72 h; series mostly up to 28.7 µM
Procedure, shortened: as §1

Chain of Luciferin 4-monooxygenase (Photinus pyralis) (P08659 whole entry, looked up): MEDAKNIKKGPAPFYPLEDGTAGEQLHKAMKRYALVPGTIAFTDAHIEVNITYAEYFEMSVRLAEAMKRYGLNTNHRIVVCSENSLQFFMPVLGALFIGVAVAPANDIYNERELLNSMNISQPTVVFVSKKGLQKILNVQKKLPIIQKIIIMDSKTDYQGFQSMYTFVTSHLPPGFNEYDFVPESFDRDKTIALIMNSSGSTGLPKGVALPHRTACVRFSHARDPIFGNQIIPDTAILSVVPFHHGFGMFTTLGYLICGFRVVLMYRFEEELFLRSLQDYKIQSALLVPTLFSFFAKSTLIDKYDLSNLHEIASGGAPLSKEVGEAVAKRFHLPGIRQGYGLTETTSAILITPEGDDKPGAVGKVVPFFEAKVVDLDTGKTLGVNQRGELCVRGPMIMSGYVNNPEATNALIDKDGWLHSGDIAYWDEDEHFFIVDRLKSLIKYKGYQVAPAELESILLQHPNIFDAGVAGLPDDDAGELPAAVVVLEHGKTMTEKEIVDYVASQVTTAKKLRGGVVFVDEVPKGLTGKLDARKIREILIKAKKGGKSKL
Chain of Glutathione peroxidase 1 (Homo sapiens) (P07203 whole entry, looked up): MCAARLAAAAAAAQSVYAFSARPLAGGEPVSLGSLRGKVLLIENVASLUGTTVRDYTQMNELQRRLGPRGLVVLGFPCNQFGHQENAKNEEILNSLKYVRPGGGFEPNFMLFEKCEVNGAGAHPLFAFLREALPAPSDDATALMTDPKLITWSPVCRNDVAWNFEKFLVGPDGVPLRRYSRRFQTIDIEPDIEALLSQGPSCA
Chain of ATP-dependent 6-phosphofructokinase (Trypanosoma brucei brucei) (O15648 whole entry, looked up): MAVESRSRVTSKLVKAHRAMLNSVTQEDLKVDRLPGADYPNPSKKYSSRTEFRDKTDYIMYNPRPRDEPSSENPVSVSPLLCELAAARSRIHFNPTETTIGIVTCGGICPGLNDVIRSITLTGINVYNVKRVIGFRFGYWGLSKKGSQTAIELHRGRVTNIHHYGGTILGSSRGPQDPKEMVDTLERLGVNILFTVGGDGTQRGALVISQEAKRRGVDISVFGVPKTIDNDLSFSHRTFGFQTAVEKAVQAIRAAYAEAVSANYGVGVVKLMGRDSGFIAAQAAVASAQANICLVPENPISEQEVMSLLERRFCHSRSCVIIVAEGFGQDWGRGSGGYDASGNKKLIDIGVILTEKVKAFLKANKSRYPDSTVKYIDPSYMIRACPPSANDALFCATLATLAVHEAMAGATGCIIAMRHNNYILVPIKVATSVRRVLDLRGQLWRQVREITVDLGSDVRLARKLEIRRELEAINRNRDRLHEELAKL
Chain of Ubiquitin carboxyl-terminal hydrolase 1 (Homo sapiens) (O94782 whole entry, looked up): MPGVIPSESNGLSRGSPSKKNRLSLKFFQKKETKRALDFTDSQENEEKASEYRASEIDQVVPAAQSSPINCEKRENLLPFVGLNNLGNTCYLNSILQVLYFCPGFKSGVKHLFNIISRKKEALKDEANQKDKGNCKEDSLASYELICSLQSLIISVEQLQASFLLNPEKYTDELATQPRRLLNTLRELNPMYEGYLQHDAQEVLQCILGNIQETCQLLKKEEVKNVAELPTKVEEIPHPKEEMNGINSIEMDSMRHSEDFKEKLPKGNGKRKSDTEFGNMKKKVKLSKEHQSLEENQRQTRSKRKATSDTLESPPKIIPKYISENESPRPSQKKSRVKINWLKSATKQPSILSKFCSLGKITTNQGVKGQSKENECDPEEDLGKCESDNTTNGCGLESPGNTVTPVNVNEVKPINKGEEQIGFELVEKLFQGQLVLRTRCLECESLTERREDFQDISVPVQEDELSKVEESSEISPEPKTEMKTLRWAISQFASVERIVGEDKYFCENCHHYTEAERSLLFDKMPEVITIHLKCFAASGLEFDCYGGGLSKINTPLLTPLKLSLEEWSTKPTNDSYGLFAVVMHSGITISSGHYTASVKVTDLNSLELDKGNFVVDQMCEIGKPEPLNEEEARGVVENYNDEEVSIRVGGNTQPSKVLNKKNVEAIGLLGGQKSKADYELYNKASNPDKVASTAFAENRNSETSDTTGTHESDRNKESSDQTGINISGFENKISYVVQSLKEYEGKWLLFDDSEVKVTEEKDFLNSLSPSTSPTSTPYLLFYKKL

C[C@]12CC[C@H](O)C[C@H]1CCC1C2CC[C@]2(C)[C@@H](c3ccc(=O)oc3)C[C@H]3O[C@]132 (stereo partly drawn)
inactive: Potency [1] | Potency [2] | Potency [3] | Potency [4] | Potency [6] | activity, negative = inhibition ([7]; parasite line A) -25.7% | activity, negative = inhibition ([7]; parasite line B) -8.73% | Potency [8] | Potency [10] | Potency [11] | Potency [12] | Potency [13] | Potency [14] | Potency [15] | Potency [16] | Potency [17] | Potency [18] | Potency [19] | Potency [20] | Potency [21] | Potency [22] | Potency [23] | Potency [24] | Potency [25] | Potency [26] | Potency [27] | Potency [28] | Potency [29] | Potency [30] | Potency [31] | Potency [32] | Potency [33] | Potency [34] | Potency [35] | Potency [36] | Potency [37] | Potency [38] | Potency [39] | Potency [40] | Potency [41] | Potency [43] | Potency [44] | Potency [45] | Potency [46] | Potency [48] | Potency [49] | Potency [50] | Potency [51] | Potency [52]
active: Potency [5] 7.08 µM | Potency [9] 11.2 µM | Potency [42] 13.5 µM | Potency [47] 7.08 µM
